Results reported in PubChem BioAssay (Tox21).
Results filed as inconclusive are left out. The source made the active and inactive calls. Calls follow the shape of the dose curve; as a rule, active = well fitted curve in the direction sought with a large enough effect in the repeat runs; inconclusive = weak or mixed curves; inactive = no such curve, though single readings can be large; an effect the other way counts as inactive or inconclusive.

Assays:
[1] = A CellTox Green Cytotoxicity Assay to monitor cytotoxicity in HEK293 cells - 40 hour (AID 1224871); also: nearly all actives have a fitted effect of over 45% in size; also: potency is read from the fitted curve at half-maximal effect
Summary of the method: (§1)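 Seeding of HEK293 cells together with cytotoxicity dye preceded a 5 h incubation at 37 C/5% CO2. Test compounds in DMSO were then added and fluorescence monitored across 40 h.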

[2] = qHTS RealTime-Glo MT Cell Viability Assay in HEK293 cells - 16 hour (AID 1224872); also: top concentration of the series differs between compounds; nearly all actives have a fitted effect of over 50% in size
Summary of the method: (§2)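 Homogeneous bioluminescent viability format in HEK293 cells (600 cells/well). Following 5 h at 37 C/5% CO2, 23 nL compound was pintooled; the signal was measured repeatedly during 40 h incubation.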

[3] = qHTS RealTime-Glo MT Cell Viability Assay in HepG2 cells - 8 hour (AID 1224873); also: nearly all actives have a fitted effect of over 55% in size
Summary of the method: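 Real-time viability: cells seeded at 600 per well together with NanoLuc and cell-permeant prosubstrate, compounds added after 5 h incubation. Luminescence tracked at 0, 8, 16, 24, 32 and 40 h of exposure.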

[4] = qHTS RealTime-Glo MT Cell Viability Assay in HEK293 cells - 40 hour (AID 1224874); conditions: RealTime-Glo luminescence; max response: hits give low values; also: nearly all actives have a fitted effect of over 50% in size; also: potency is read from the fitted curve at half-maximal effect
Summary of the method: (§3)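 Tox21 screen in HEK293 using RealTime-Glo MT chemistry, with cells and reagent co-dispensed. Luminescence proportional to viable cell number was captured at intervals during 40 h compound exposure at 37 C.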

[5] = A CellTox Green Cytotoxicity Assay to monitor cytotoxicity in HEK293 cells - 24 hour (AID 1224875); also: series mostly up to about 77 µM; nearly all actives have a fitted effect of over 45% in size
Summary of the method: as §1

[6] = A CellTox Green Cytotoxicity Assay to monitor cytotoxicity in HepG2 cells - 16 hour (AID 1224876); also: nearly all actives have a fitted effect of over 45% in size
Summary of the method: (§4)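 Nonlytic assay: viable cells exclude the dye, so fluorescence scales with cell death. HepG2 at 600 cells/well, compounds added after 5 h, signal read across 40 h.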

[7] = A CellTox Green Cytotoxicity Assay to monitor cytotoxicity in HepG2 cells - 24 hour (AID 1224878); also: nearly all actives have a fitted effect of over 45% in size
Summary of the method: as §4

[8] = A CellTox Green Cytotoxicity Assay to monitor cytotoxicity in HepG2 cells - 40 hour (AID 1224879); also: nearly all actives have a fitted effect of over 40% in size; also: potency is read from the fitted curve at half-maximal effect
Summary of the method: as §4

[9] = qHTS RealTime-Glo MT Cell Viability Assay in HEK293 cells - 0 hour (AID 1224880)
Summary of the method: as §3

[10] = A CellTox Green Cytotoxicity Assay to monitor cytotoxicity in HepG2 cells - 32 hour (AID 1224883); also: nearly all actives have a fitted effect of over 50% in size; also: potency is read from the fitted curve at half-maximal effect
Summary of the method: as §4

[11] = A CellTox Green Cytotoxicity Assay to monitor cytotoxicity in HEK293 cells - 8 hour (AID 1224884); also: nearly all actives have a fitted effect of over 35% in size
Summary of the method: as §1

[12] = qHTS RealTime-Glo MT Cell Viability Assay in HepG2 cells - 16 hour (AID 1224885); also: nearly all actives have a fitted effect of over 50% in size
Summary of the method: (§5)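 Cell number in HepG2 cultures estimated from NanoLuc luminescence generated by metabolic reduction of a prosubstrate by living cells. The homogeneous, nonlytic format allowed repeated reads at 0, 8, 16, 24, 32 and 40 h of compound exposure.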

[13] = qHTS RealTime-Glo MT Cell Viability Assay in HEK293 cells - 24 hour (AID 1224886); also: nearly all actives have a fitted effect of over 50% in size; also: potency is read from the fitted curve at half-maximal effect; as to activity change, negative = cytotoxicity: top concentration of the series differs between compounds
Summary of the method: as §2

[14] = qHTS RealTime-Glo MT Cell Viability Assay in HEK293 cells - 8 hour (AID 1224887)
Summary of the method: as §3

[15] = A CellTox Green Cytotoxicity Assay to monitor cytotoxicity in HEK293 cells - 16 hour (AID 1224888); also: nearly all actives have a fitted effect of over 35% in size
Summary of the method: as §1

[16] = qHTS RealTime-Glo MT Cell Viability Assay in HepG2 cells - 0 hour (AID 1224889); also: nearly all actives have a fitted effect of over 50% in size; also: potency is read from the fitted curve at half-maximal effect
Summary of the method: as §5

[17] = A CellTox Green Cytotoxicity Assay to monitor cytotoxicity in HepG2 cells - 8 hour (AID 1224890); also: nearly all actives have a fitted effect of over 45% in size
Summary of the method: as §4

[18] = qHTS RealTime-Glo MT Cell Viability Assay in HepG2 cells - 32 hour (AID 1224877); also: nearly all actives have a fitted effect of over 55% in size
Summary of the method: as §5

[19] = A CellTox Green Cytotoxicity Assay to monitor cytotoxicity in HEK293 cells - 32 hour (AID 1224881); also: nearly all actives have a fitted effect of over 40% in size
Summary of the method: as §1

[20] = A CellTox Green Cytotoxicity Assay to monitor cytotoxicity in HepG2 cells - 0 hour (AID 1224882); also: nearly all actives have a fitted effect of over 35% in size
Summary of the method: as §4
% is scaled to controls: 0 for no effect and ±100 for the full control effect.

O=[Se]=O
inactive: Potency [2] | Potency [3] | Potency [5] | Potency [6] | Potency [7] | Potency [9] | Potency [11] | Potency [12] | Potency [14] | Potency [15] | Potency [16] | Potency [17]
active: Potency [1] 24.4 µM | Potency [4] 17.3 µM | Potency [8] 19.4 µM | Potency [10] 24.4 µM | Potency [13] 17.3 µM

CO[C@@H]1[C@H](OC(=O)NC(=O)CCl)CC[C@]2(CO2)[C@H]1[C@@]1(C)O[C@@H]1CC=C(C)C
inactive: cytotoxicity increase [1] -0.615% [at 15.8 µM] | activity change, negative = cytotoxicity [2] 13.2% [at 15.8 µM] | viability change, negative = cytotoxic [3] -0.3% [at 15.8 µM] | max response [4] 1.55% | activity change [5] -10.2% [at 15.8 µM, hits give high values] | cytotoxicity increase [6] -3.75% [at 15.8 µM] | activity change, negative = cytotoxic [18] 1.26% [at 15.8 µM] | cytotoxicity [7] -1.01% [at 15.8 µM] | cytotoxicity increase [19] -3.65% [at 15.8 µM] | cytotoxicity [20] 1.46% [at 15.8 µM] | cytotoxicity increase [10] -1.39% [at 15.8 µM] | cytotoxicity increase [11] -6.32% [at 15.8 µM] | activity change, negative = cytotoxic [12] 1.78% [at 15.8 µM] | activity change, negative = cytotoxicity [13] 14.6% [at 15.8 µM] | activity change, negative = cytotoxicity [14] 6.68% [at 15.8 µM] | activity change [15] -10.6% [at 15.8 µM, hits give high values] | activity change, negative = cytotoxicity [16] 0.756% [at 15.8 µM] | cytotoxicity increase [17] -1.9% [at 15.8 µM]

CCOP(=S)(OCC)Oc1cc(Cl)c(Br)cc1Cl
inactive: Potency [1] | Potency [2] | Potency [3] | max response [4] -15.7% | Potency [5] | Potency [18] | Potency [7] | Potency [8] | Potency [19] | Potency [20] | Potency [10] | Potency [11] | Potency [14] | Potency [15] | Potency [16] | Potency [17]

O=C(OC1CCCCC1)c1ccccc1C(=O)OC1CCCCC1
inactive: Potency [1] | Potency [2] | Potency [3] | max response [4] -29.8% | Potency [5] | Potency [18] | Potency [7] | Potency [8] | Potency [9] | Potency [19] | Potency [10] | Potency [11] | Potency [12] | Potency [13] | Potency [15] | Potency [16] | Potency [17]

CCC(Cl)CCl (configuration not stated)
inactive: Potency [1] | Potency [2] | Potency [3] | max response [4] 2.27% | Potency [5] | Potency [18] | Potency [7] | Potency [8] | Potency [9] | Potency [19] | Potency [20] | Potency [10] | Potency [12] | Potency [13] | Potency [14] | Potency [16]

CCCCCCCCCC(=O)O[C@H]1CC[C@H]2[C@@H]3CCC4=CC(=O)CC[C@@H]4[C@H]3CC[C@]12C
inactive: Potency [1] | Potency [2] | Potency [3] | Potency [5] | Potency [6] | Potency [18] | Potency [7] | Potency [8] | Potency [9] | Potency [19] | Potency [20] | Potency [10] | Potency [11] | Potency [12] | Potency [13] | Potency [14] | Potency [15] | Potency [16]

OCCCBr
inactive: Potency [1] | Potency [2] | Potency [3] | max response [4] -0.927% | Potency [5] | Potency [18] | Potency [7] | Potency [19] | Potency [20] | Potency [10] | Potency [13] | Potency [14] | Potency [16] | Potency [17]

CC(C)(Cl)[N+](=O)[O-]
inactive: Potency [1] | Potency [2] | Potency [3] | max response [4] 2.49% | Potency [5] | Potency [18] | Potency [7] | Potency [19] | Potency [10] | Potency [11] | Potency [12] | Potency [13] | Potency [14] | Potency [15]
active: Potency [16] 6.19 µM

COc1nn(CSP(=S)(OC)OC)c(=O)s1
inactive: Potency [1] | Potency [2] | Potency [3] | max response [4] -3.23% | Potency [5] | Potency [6] | Potency [18] | Potency [9] | Potency [19] | Potency [20] | Potency [12] | Potency [13] | Potency [14] | Potency [15] | Potency [16]

CNC(C)Cc1ccccc1OC (configuration not stated)
inactive: Potency [1] | Potency [2] | Potency [3] | max response [4] 1.99% | Potency [5] | Potency [18] | Potency [7] | Potency [19] | Potency [20] | Potency [10] | Potency [11] | Potency [12] | Potency [13] | Potency [14] | Potency [15] | Potency [16]

CCOc1nc(F)cc2nc(S(=O)(=O)Nc3c(Cl)cccc3Cl)nn12
inactive: Potency [1] | Potency [2] | Potency [3] | max response [4] 30.5% | Potency [5] | Potency [6] | Potency [18] | Potency [7] | Potency [19] | Potency [20] | Potency [10] | Potency [11] | Potency [13] | Potency [14] | Potency [15] | Potency [17]

O=C(O)C(F)(F)C(F)(F)C(F)(F)C(F)(F)C(F)(F)C(F)(F)C(F)(F)C(F)(F)C(F)(F)F
inactive: Potency [1] | Potency [2] | Potency [3] | max response [4] 1.42% | Potency [5] | Potency [18] | Potency [7] | Potency [8] | Potency [9] | Potency [19] | Potency [10] | Potency [11] | Potency [12] | Potency [13] | Potency [15] | Potency [16] | Potency [17]

O=NN1CCNCC1
inactive: Potency [1] | Potency [2] | Potency [3] | max response [4] 9.64% | Potency [5] | Potency [18] | Potency [7] | Potency [8] | Potency [9] | Potency [19] | Potency [20] | Potency [10] | Potency [12] | Potency [13] | Potency [14] | Potency [15] | Potency [16] | Potency [17]

O=C(O)CC(Cl)C(=O)O (configuration not stated)
inactive: Potency [1] | Potency [2] | Potency [3] | max response [4] 0.924% | Potency [5] | Potency [18] | Potency [9] | Potency [19] | Potency [20] | Potency [11] | Potency [12] | Potency [13] | Potency [15] | Potency [16] | Potency [17]

CCCCCCCCOC(=O)c1ccc(C(=O)OCCCCCCCC)c(C(=O)OCCCCCCCC)c1
inactive: Potency [1] | Potency [2] | Potency [3] | max response [4] -3.25% | Potency [5] | Potency [18] | Potency [7] | Potency [9] | Potency [19] | Potency [10] | Potency [11] | Potency [12] | Potency [13] | Potency [14] | Potency [15] | Potency [16] | Potency [17]

c1ccc(C2CC2)c(OCC2=NCCN2)c1
inactive: Potency [1] | Potency [2] | Potency [3] | max response [4] 3.13% | Potency [5] | Potency [18] | Potency [7] | Potency [8] | Potency [9] | Potency [19] | Potency [10] | Potency [11] | Potency [12] | Potency [13] | Potency [14] | Potency [15] | Potency [16]
